# Source: publication PMC7862700, “An all-to-all approach to the identification of sequence-specific readers for epigenetic DNA modifications on cytosine”
# Columns and labels:
# Test in all cases: DAPPL (digital affinity profiling via proximity ligation, sequencing); 10 mM Tris-HCl pH 7.5, 50 mM NaCl, 1 mM DTT, 4% glycerol, room temperature, 30 min; GST-TFs on glutathione beads, 16-mer random dsDNA library, 0.1% formaldehyde crosslink after washing; high values mean tight binding
# FLI1 = molecular target: T1, FLI1 (Homo sapiens, UniProt Q01543 1-452); details: protein: recombinant; tags: N-terminal GST; dsDNA, one strand shown
# T1 sequence: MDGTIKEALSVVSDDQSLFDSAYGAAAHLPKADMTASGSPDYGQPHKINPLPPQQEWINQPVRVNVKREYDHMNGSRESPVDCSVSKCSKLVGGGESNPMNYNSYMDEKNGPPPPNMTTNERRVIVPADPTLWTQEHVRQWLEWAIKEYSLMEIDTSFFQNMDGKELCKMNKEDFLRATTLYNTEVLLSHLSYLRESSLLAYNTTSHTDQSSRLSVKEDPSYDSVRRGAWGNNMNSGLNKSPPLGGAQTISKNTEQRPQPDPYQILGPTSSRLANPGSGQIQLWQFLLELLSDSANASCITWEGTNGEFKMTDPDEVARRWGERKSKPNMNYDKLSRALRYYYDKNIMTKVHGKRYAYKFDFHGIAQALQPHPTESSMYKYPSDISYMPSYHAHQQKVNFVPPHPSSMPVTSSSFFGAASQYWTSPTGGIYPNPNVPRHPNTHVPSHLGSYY
# Method in brief: (§1)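 Pools of DNA-barcoded human transcription factors, expressed in yeast as GST fusions on glutathione beads and combined with a tag-only sample, were incubated with 200 nmole of a 16-mer random double-stranded DNA library. Incubation took 30 min at room temperature in Tris/NaCl/DTT/glycerol buffer and was followed by washing, 0.1% formaldehyde crosslinking, proximity ligation (BsaI/T4 ligase, 1 h, 37 °C), PCR amplification and sequencing on an Illumina NextSeq500. Binding signal is the ratio of a hexamer's read frequency for a factor to its frequency for the tag-only sample.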
# ELK1 = molecular target: T2, ELK1 (Homo sapiens, UniProt P19419 1-428); details: protein: recombinant; tags: N-terminal GST; dsDNA, one strand shown
# T2 sequence: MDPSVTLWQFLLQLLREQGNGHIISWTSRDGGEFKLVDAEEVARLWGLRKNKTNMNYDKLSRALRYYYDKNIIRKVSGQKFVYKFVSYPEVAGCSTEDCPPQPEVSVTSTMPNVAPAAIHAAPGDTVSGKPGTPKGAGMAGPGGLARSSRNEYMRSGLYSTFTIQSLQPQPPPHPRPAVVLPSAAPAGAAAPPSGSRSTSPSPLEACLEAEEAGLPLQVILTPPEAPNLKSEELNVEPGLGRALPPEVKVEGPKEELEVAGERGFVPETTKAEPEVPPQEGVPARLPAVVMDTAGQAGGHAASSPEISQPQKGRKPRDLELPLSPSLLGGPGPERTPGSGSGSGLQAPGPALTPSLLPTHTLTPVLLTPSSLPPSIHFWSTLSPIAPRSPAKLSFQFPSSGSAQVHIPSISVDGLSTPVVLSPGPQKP
# Method in brief: as §1
# GABPA = molecular target: T3, GABPA (Homo sapiens, UniProt Q06546 1-454); details: protein: recombinant; tags: N-terminal GST; dsDNA, one strand shown
# T3 sequence: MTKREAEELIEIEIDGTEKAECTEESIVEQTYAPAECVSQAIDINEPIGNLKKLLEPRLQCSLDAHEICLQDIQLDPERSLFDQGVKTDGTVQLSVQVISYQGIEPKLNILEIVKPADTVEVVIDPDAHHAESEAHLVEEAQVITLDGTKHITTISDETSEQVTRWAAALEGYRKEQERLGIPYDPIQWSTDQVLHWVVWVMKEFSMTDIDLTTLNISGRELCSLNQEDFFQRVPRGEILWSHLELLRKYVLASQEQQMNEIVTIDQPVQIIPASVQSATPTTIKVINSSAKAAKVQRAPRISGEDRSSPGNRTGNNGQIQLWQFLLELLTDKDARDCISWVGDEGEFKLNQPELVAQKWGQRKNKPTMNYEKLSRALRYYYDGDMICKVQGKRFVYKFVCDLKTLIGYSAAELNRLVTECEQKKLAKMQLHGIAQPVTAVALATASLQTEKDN
# Method in brief: as §1
# ERG = molecular target: T4, ERG (Homo sapiens, UniProt P11308 1-479); details: protein: recombinant; tags: N-terminal GST; dsDNA, one strand shown
# T4 sequence: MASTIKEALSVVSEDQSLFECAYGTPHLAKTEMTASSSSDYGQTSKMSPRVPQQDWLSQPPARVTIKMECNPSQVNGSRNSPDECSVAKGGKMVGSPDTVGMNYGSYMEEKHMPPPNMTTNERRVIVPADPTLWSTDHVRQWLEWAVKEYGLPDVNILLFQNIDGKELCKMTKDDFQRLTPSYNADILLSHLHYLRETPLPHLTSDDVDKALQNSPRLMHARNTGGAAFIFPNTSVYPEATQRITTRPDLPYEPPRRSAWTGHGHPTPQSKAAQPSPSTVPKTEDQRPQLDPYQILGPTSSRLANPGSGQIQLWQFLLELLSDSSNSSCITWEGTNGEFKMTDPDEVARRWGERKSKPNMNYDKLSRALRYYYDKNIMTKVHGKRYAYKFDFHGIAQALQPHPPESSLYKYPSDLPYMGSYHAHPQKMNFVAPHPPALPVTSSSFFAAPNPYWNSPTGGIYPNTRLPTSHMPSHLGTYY
# Method in brief: as §1
# ELF1 = ELF1 (Homo sapiens, UniProt P32519 1-619); details: protein: recombinant; tags: N-terminal GST; dsDNA, one strand shown
# Method in brief: as §1
# EHF = molecular target: T5, EHF (Homo sapiens, UniProt Q9NZC4 1-300); details: protein: recombinant; tags: N-terminal GST; dsDNA, one strand shown
# T5 sequence: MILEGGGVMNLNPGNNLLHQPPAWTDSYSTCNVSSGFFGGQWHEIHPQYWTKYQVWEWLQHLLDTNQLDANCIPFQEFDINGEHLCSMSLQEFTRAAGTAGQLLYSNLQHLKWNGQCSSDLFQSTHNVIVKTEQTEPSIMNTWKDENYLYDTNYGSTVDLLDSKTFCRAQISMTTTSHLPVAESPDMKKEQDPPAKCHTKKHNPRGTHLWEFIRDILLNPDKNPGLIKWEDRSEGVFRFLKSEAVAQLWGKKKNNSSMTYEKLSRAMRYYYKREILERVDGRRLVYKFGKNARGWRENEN
# Method in brief: as §1
# SPI1 = SPI1 (Homo sapiens, UniProt P17947 1-270); details: protein: recombinant; tags: N-terminal GST; dsDNA, one strand shown
# Method in brief: as §1
# SPIB = SPIB (Homo sapiens, UniProt Q01892 1-262); details: protein: recombinant; tags: N-terminal GST; dsDNA, one strand shown
# Method in brief: as §1
# ELK3 = molecular target: T6, ELK3 (Homo sapiens, UniProt P41970 1-407); details: protein: recombinant; tags: N-terminal GST; dsDNA, one strand shown
# T6 sequence: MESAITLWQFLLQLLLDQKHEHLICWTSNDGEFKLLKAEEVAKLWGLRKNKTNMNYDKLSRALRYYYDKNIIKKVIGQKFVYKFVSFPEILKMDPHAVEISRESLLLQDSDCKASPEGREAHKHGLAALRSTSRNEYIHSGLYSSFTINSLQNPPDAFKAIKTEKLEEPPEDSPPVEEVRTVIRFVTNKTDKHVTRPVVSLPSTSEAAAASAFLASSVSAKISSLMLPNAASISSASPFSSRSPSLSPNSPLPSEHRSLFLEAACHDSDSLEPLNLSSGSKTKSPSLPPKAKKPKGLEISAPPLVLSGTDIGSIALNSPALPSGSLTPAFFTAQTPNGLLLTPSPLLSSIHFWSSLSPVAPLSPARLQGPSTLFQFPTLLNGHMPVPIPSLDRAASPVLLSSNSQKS
# Method in brief: as §1
# FEV = molecular target: T7, FEV (Homo sapiens, UniProt Q99581 1-238); details: protein: recombinant; tags: N-terminal GST; dsDNA, one strand shown
# T7 sequence: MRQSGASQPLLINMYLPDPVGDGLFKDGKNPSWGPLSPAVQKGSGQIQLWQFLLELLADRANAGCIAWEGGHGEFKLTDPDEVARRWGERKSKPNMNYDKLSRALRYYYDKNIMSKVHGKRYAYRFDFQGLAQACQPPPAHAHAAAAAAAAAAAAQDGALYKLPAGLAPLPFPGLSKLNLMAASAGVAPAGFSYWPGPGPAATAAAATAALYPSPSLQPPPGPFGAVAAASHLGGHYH
# Method in brief: as §1
# ETV5 = ETV5 (Homo sapiens, UniProt P41161 1-510); details: protein: recombinant; tags: N-terminal GST; dsDNA, one strand shown
# Method in brief: as §1
# HSF1 = HSF1 (Homo sapiens, UniProt Q00613 1-529); details: protein: recombinant; tags: N-terminal GST; chain copies: 3; dsDNA, one strand shown
# Method in brief: as §1
# SPIC = molecular target: T8, SPIC (Homo sapiens, UniProt Q8N5J4 1-248); details: protein: recombinant; tags: N-terminal GST; dsDNA, one strand shown
# T8 sequence: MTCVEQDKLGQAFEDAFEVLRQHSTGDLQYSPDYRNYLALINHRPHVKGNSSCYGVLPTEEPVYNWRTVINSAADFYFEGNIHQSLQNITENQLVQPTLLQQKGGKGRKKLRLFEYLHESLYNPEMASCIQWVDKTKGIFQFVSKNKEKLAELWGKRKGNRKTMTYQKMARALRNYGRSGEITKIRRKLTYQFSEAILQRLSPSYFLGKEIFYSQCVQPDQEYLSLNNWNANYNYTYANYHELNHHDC
# Method in brief: as §1
# ELF4 = ELF4 (Homo sapiens, UniProt Q99607 1-663); details: protein: recombinant; tags: N-terminal GST; dsDNA, one strand shown
# Method in brief: as §1
# ELK4 = molecular target: T9, ELK4 (Homo sapiens, UniProt P28324-2 1-405); details: protein: recombinant; tags: N-terminal GST; dsDNA, one strand shown
# T9 sequence: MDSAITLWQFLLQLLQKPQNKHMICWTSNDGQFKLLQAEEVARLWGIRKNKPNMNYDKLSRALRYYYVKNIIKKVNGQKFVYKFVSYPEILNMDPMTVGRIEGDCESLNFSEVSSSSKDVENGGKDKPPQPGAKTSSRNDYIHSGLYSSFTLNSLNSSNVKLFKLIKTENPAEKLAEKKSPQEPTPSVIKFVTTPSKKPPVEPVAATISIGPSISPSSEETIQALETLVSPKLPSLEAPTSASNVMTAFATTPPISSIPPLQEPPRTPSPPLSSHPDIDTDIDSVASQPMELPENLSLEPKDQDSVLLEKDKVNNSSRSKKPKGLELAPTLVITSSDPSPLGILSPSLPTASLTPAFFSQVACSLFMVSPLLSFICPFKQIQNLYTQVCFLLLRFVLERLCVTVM
# Method in brief: as §1
# ETV2 = molecular target: T10, ETV2 (Homo sapiens, UniProt O00321 1-342); details: protein: recombinant; tags: N-terminal GST; dsDNA, one strand shown
# T10 sequence: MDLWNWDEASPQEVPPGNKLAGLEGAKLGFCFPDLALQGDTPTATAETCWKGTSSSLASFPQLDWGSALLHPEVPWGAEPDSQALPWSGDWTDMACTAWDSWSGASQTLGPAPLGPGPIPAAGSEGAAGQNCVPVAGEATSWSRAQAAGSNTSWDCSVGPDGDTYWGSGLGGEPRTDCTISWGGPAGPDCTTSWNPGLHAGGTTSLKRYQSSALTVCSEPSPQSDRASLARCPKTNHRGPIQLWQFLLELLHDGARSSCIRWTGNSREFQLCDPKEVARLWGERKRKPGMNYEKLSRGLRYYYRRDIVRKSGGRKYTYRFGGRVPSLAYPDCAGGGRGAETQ
# Method in brief: as §1
# ELF3 = molecular target: T11, ELF3 (Homo sapiens, UniProt P78545 1-371); details: protein: recombinant; tags: N-terminal GST; dsDNA, one strand shown
# T11 sequence: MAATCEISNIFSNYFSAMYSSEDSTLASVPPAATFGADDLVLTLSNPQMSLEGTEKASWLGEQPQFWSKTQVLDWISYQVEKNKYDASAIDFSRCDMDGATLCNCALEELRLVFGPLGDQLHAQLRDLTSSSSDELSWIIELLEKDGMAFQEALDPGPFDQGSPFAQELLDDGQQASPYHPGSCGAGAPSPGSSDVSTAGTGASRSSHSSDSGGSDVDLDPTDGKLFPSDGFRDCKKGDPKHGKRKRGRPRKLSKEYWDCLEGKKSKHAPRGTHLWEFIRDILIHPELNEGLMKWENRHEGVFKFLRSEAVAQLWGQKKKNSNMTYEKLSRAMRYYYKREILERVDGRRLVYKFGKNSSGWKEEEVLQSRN
# Method in brief: as §1
# CRX = CRX (Homo sapiens, UniProt O43186 1-299); details: protein: recombinant; tags: N-terminal GST; dsDNA, one strand shown
# Method in brief: as §1
# ETV1 = ETV1 (Homo sapiens, UniProt P50549 1-477); details: protein: recombinant; tags: N-terminal GST; dsDNA, one strand shown
# Method in brief: as §1
# Sequence of SPIB (Q01892 whole entry): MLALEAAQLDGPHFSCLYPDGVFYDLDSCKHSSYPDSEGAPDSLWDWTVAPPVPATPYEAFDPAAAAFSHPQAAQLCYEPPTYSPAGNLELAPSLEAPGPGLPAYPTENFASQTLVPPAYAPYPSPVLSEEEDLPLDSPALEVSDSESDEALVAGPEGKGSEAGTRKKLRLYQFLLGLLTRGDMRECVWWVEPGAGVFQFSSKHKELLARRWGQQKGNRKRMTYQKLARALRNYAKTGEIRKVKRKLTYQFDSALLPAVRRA
# Sequence of ELF1 (P32519 whole entry): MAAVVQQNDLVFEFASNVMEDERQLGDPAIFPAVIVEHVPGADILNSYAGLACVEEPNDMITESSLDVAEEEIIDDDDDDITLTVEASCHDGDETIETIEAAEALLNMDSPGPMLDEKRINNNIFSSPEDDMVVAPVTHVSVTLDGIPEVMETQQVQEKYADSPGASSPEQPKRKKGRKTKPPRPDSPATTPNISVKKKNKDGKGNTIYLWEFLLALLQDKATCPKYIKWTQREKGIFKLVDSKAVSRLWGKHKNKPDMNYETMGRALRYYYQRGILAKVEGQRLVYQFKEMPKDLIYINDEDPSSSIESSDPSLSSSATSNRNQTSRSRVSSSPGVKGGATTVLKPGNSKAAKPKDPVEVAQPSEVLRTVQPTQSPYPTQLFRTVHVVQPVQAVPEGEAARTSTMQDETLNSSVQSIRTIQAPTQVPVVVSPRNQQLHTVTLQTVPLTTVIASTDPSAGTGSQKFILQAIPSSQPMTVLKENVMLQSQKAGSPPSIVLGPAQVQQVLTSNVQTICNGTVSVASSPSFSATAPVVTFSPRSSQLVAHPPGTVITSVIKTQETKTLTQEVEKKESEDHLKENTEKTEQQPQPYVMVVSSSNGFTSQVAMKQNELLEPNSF
# Sequence of HSF1 (Q00613 whole entry): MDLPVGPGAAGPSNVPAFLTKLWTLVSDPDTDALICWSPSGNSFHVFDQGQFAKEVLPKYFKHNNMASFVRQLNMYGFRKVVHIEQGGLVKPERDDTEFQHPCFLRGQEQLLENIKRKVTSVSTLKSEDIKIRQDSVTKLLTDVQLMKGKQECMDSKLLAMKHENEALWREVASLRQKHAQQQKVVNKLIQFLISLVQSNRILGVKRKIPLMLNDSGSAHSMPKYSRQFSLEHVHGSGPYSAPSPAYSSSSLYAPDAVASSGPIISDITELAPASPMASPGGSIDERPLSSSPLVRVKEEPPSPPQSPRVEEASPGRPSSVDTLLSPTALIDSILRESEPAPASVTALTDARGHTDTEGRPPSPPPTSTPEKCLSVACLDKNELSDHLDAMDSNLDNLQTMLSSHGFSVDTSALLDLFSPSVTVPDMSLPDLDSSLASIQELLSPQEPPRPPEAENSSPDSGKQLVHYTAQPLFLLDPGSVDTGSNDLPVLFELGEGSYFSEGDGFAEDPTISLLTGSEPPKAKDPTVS
# Sequence of CRX (O43186 whole entry): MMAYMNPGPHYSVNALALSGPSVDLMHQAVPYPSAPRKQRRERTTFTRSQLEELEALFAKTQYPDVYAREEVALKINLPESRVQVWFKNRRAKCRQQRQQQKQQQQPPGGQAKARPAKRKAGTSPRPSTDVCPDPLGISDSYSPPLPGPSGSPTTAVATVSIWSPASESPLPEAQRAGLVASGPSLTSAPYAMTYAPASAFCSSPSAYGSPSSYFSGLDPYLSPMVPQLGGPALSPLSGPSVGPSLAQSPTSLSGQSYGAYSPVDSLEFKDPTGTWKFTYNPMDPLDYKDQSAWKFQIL
# Sequence of ELF4 (Q99607 whole entry): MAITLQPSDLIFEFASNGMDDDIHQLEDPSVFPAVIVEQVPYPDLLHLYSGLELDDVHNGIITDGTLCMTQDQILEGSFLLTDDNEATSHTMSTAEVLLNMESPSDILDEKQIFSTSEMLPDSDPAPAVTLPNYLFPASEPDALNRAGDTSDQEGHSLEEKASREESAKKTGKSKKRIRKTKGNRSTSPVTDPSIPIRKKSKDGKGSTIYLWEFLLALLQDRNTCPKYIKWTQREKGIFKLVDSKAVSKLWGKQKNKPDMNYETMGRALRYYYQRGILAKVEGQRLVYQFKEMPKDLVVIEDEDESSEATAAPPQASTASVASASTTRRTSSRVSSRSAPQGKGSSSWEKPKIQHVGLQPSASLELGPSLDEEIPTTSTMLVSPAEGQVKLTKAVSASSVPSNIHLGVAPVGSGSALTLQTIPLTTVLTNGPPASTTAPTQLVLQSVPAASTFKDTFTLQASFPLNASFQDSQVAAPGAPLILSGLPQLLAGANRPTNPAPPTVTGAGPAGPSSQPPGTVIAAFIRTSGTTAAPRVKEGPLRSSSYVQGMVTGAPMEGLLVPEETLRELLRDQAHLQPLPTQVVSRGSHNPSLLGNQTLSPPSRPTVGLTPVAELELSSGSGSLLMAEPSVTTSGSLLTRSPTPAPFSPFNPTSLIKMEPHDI
# Sequence of ETV1 (P50549 whole entry): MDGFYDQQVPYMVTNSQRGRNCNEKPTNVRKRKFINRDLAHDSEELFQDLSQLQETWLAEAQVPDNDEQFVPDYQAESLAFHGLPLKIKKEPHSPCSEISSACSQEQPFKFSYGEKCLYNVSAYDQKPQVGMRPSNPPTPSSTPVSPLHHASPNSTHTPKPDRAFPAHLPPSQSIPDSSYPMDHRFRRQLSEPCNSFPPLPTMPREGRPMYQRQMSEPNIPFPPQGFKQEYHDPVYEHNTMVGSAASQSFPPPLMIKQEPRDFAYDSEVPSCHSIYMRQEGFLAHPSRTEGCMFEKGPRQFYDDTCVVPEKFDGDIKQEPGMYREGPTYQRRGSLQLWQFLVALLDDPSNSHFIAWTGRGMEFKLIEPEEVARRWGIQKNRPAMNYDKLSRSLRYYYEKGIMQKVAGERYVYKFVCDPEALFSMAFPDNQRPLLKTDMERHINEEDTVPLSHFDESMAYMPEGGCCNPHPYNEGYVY
# Sequence of ETV5 (P41161 whole entry): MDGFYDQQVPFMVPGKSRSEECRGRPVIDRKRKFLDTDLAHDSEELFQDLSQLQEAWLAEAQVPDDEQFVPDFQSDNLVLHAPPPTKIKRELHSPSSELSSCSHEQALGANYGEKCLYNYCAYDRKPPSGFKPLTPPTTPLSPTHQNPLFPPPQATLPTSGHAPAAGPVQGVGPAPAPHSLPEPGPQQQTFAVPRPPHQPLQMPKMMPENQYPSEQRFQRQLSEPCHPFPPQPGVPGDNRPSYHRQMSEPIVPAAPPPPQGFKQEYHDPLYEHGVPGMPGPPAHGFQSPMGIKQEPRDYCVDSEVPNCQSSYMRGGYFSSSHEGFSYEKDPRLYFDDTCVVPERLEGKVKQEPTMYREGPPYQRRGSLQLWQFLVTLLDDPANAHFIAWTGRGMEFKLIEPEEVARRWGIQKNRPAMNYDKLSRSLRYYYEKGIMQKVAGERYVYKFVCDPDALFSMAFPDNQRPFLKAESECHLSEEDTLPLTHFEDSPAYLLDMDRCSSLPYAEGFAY
sequence,measurement,setting,value
TTATCT,binding signal,FLI1,"1.37 fold enrichment (6-mer frequency, TF over GST control)"
same,binding signal,ELK1,"1.2 fold enrichment (6-mer frequency, TF over GST control)"
same,binding signal,GABPA,"1.41 fold enrichment (6-mer frequency, TF over GST control)"
same,binding signal,ERG,"1.15 fold enrichment (6-mer frequency, TF over GST control)"
same,binding signal,ELF1,"1.31 fold enrichment (6-mer frequency, TF over GST control)"
same,binding signal,EHF,"1.3 fold enrichment (6-mer frequency, TF over GST control)"
same,binding signal,SPI1,"1.31 fold enrichment (6-mer frequency, TF over GST control)"
same,binding signal,SPIB,"1.34 fold enrichment (6-mer frequency, TF over GST control)"
same,binding signal,ELK3,"1.36 fold enrichment (6-mer frequency, TF over GST control)"
same,binding signal,FEV,"1.24 fold enrichment (6-mer frequency, TF over GST control)"
same,binding signal,ETV5,"1.27 fold enrichment (6-mer frequency, TF over GST control)"
same,binding signal,HSF1,"2.24 fold enrichment (6-mer frequency, TF over GST control)"
same,binding signal,SPIC,"1.25 fold enrichment (6-mer frequency, TF over GST control)"
same,binding signal,ELF4,"1.25 fold enrichment (6-mer frequency, TF over GST control)"
same,binding signal,ELK4,"1.45 fold enrichment (6-mer frequency, TF over GST control)"
same,binding signal,ETV2,"1.2 fold enrichment (6-mer frequency, TF over GST control)"
same,binding signal,ELF3,"1.13 fold enrichment (6-mer frequency, TF over GST control)"
same,binding signal,CRX,"3.25 fold enrichment (6-mer frequency, TF over GST control)"
same,binding signal,ETV1,"1.29 fold enrichment (6-mer frequency, TF over GST control)"
